In ChEMBL document CHEMBL3988442, “University of Dundee, Small-Polar-MMV Screening Library” (2021):

target: AMP-activated protein kinase, AMPK (Homo sapiens) (UniProt P54646+O43741+P54619+Q9UGJ0+Q9Y478+Q13131+Q9UGI9); assay: AMP-dependent Kinase enzyme assay. An in vitro enzyme assay that detects ADP turnover that is directly proportional to AMPK activity. This uses naive AMPK that is activated during the assay with MK-8722; assay type: functional; design: scale not given: direction of the effect not stated beside the values; conditions: 30 µM

| SMILES | Percent Effect |
| --- | --- |
| Cn1cc(N2CCN(c3ccc(C#N)cc3Br)CC2=O)cn1 | -4.14% |
| CN(C)S(=O)(=O)NCC1CCN(Cc2ccccc2F)CC1 | -2.6% |
| CN(C)c1ccc(C(=O)Nc2cnn(Cc3ccccn3)c2)cc1 | -1.9% |
| CSCCC(NC(=O)c1ccccc1)C(=O)N(C)Cc1ccsc1 (stereo unspecified) | -4.15% |
| CC(C)c1nc(CC(=O)Nc2cnccc2O)cs1 | -1.17% |
| CCc1ccc(CCn2cnc(C#N)n2)cc1 | -0.907% |
| Cc1cc(C)n(CCCN(C)c2cc(N(C)C)ncn2)n1 | 0.376% |
| CN(C)c1nc2c(c(=O)[nH]1)CCN(C(=O)C1CCCO1)C2 (stereo unspecified) | 2.77% |
| CNS(=O)(=O)c1ccc(CNC(=O)NCc2cc[nH]n2)cc1 | 2.83% |
| Cc1ccc(-c2noc(C3CCN3C(=O)c3ccn(C)n3)n2)s1 (stereo unspecified) | 12% |
| CN(C)C(=O)N1CCN(c2cc(N3CCCC3CO)ncn2)CC1 (stereo unspecified) | -3.16% |
| O=C(OCC1CCCN1)c1cccc(NC(=O)c2ccco2)c1 (stereo unspecified) | -4.3% |
| CC(C(=O)Nc1cccc(C(F)(F)F)c1)N(C)CCN1CCOCC1 (stereo unspecified) | 8.76% |
| CN(Cc1ncnn1C1Cc2ccccc2C1)C1CCS(=O)(=O)C1 (stereo unspecified) | 1.61% |
| Cc1cc(C)c(NC(=O)Nc2cnn(CC(O)CN(C)C)c2)c(C)c1 (stereo unspecified) | 0.923% |
| CCC(C)C(=O)N(Cc1ccccn1)C1CC1 (stereo unspecified) | 2.05% |
| Cc1[nH]c2c(C)ccc(C)c2c1CC(=O)NC1CCCNC1=O (stereo unspecified) | 6.1% |
| Cc1ccc(S(=O)(=O)N(C)CC(C)O)c(F)c1 (stereo unspecified) | 8.59% |
| Cc1ccc2nc(CN3CCCCC3CCN3CCOCC3)cn2c1 (stereo unspecified) | 6.28% |
| Cc1ncsc1C(=O)NCCN1CCCCCC1=O | -13.5% |
| CNC(=O)NC(=O)CN(Cc1ccc(C#N)cc1)Cc1cccc(F)c1 | -4.48% |
